Source: PubChem BioAssay AID651598 (Sanford-Burnham Center for Chemical Genomics, 2012)
Values joined by “and” are separate entries in the source; they are usually repeats but may differ in a detail not shown here. Identical values can stand only once.

target: Apelin receptor (Homo sapiens) (UniProt P35414); assay: apelin receptor (APJ) antagonists, SAR follow-up, counter-screen for CXCR6 antagonist project, cell-based, beta-arrestin, DiscoveRx, panel, CHO-K1 (AID 651598); settings: CHO-K1 PathHunter beta-arrestin luminescence, antagonist mode; run 3, at 80 µM (top of the series)
Sequence (P35414 whole entry, looked up): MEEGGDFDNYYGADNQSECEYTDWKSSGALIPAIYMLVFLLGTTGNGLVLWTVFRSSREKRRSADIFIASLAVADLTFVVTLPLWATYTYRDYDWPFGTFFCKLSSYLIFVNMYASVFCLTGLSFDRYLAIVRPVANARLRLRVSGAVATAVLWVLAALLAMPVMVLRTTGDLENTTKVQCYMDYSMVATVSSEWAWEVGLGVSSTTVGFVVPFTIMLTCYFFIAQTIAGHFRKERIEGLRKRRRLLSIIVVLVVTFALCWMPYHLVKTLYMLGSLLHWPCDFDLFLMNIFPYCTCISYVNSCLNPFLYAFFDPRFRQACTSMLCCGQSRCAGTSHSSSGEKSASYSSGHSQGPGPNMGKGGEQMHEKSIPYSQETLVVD

Row | SMILES | inhibition
1 | COc1cc(C(=O)NC2CC3CCC(C2)N3CC(=O)Nc2ccccc2)cc(OC)c1OC (stereo not drawn) | 2.29% and 12.1%
2 | COc1cc(C(=O)NC2CC3CCCC(C2)N3CC(=O)Nc2ccccc2)cc(OC)c1OC (stereo not drawn) | -24.7% and 10.7% and 13.8%
3 | COc1cc(C(=O)NC2CCN(CC(=O)Nc3ccccc3)CC2)cc(OC)c1OC | 19.7%
